Each structure is given as a SMILES string. Entries with a potency or affinity are not part of this list. Active and inactive are the calls of the source. No rule for the calls is given here.

The nature of this test: HepG2 cell cytotoxicity, dose response, cytotoxicity control, set 3 (AID 504853). To be noted: series mostly up to 50 µM.
For the molecule `CCC(Sc1nc2ccccc2c(=O)[nH]1)C(=O)NC1CCCCC1` (stereo unspecified), the molecule was called inactive. In the case of `COC(=O)c1ccc(CNc2c(N3CCCC3)c(=O)c2=O)cc1` it was “inactive”. Then `CCSc1nc2ccccc2c(=O)[nH]1`, with “inactive”; and `CC(C)CCNC(=O)CSc1nc2c(c(=O)[nH]1)CCC2`, with “inactive”; and `O=C(CSc1nc2c(c(=O)[nH]1)CCCC2)NC1CCCCC1`, with “inactive”. Then `COc1cccc(NC(=O)CSc2nc3ccccc3c(=O)[nH]2)c1`, with “inactive”; and `O=C(CSc1nccc(=O)[nH]1)NC1CCCCC1`, with “inactive”; and `O=C(CSc1nc2c(c(=O)[nH]1)CCC2)NC1CCCCC1`, with “inactive”. In the case of `Cc1cc(=O)[nH]c(=S)[nH]1`, the molecule was classed as inactive.

As to `Cc1cnc(SCC(=O)NC2CCCCC2)[nH]c1=O`, the outcome was inactive. In the case of `COc1ccc(NC(=O)CSc2nc3ccccc3c(=O)[nH]2)cc1` it was “inactive”; in that of `O=C(CSc1nc2ccccc2c(=O)[nH]1)N1CCOCC1`, “inactive”; in that of `Cc1c[nH]c(=S)[nH]c1=O`, “inactive”.

Consider `COc1cccc(NC(=O)CSc2nc3c(c(=O)[nH]2)CCC3)c1`, for which the molecule was called inactive. Take `COC(=O)C(C)Oc1ccc(Cc2ncc(C(F)(F)F)cc2Cl)cc1` (stereo unspecified): the call was inactive. In the case of `CC1CCN(C(=O)C2CCN(c3nnc(-n4cccc4)s3)CC2)CC1` it was “inactive”.

Regarding `Nc1cc(=O)[nH]c(SCC(=O)NC2CCCCC2)n1`, the molecule was called inactive. In the case of `CNC(=O)CSc1nc2ccccc2c(=O)[nH]1` it was “inactive”. Then `CCOC(=O)CSc1nc(C)c(C)c(=O)[nH]1`, with “inactive”; and `CC(C)CCNC(=O)CSc1nc2ccccc2c(=O)[nH]1`, with “inactive”. Then `COC(=O)C(Nc1nc(SCC(=O)NC2CCCCC2)nc2ccccc12)c1ccccc1` (stereo unspecified), with “inactive”.
